Experimental data taken from the supplement of paper PMC11732987, “Enantioselective OTUD7B fragment discovery through chemoproteomics screening and high-throughput optimisation” (Communications Chemistry, 2025).

Tests used:
Assay in all cases: log2 ratio of Biotin-Ahx-Ub-VS probe labelling (fragment/DMSO); higher = less target engagement (more negative = stronger competition), active = hit call of the paper (q ≤ 0.05, log2 ratio ≤ -1)
Conditions in all cases: compound concentration: 200 uM; treatment time: 3 h
USP16 = USP16 (UniProt Q9Y5T5)
Method in brief: (§1)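 Global-median-normalised Spectronaut label-free quantities were compared by unpaired t-test, and values are average log2 ratios of fragment over vehicle. Only proteins with ≥2 unique peptides were used. HEK293T lysate (495 µg per sample) was treated in triplicate with fragment at 200 µM or vehicle for 3 h and then with Biotin-Ahx-Ub-VS at 0.5 µM final for 1 h. Labelled DUBs were then NeutrAvidin-enriched, digested with LysC and trypsin, and run by diaPASEF LC-MS/MS.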

USP19 = target: T1, USP19 (UniProt O94966)
T1 sequence (whole entry): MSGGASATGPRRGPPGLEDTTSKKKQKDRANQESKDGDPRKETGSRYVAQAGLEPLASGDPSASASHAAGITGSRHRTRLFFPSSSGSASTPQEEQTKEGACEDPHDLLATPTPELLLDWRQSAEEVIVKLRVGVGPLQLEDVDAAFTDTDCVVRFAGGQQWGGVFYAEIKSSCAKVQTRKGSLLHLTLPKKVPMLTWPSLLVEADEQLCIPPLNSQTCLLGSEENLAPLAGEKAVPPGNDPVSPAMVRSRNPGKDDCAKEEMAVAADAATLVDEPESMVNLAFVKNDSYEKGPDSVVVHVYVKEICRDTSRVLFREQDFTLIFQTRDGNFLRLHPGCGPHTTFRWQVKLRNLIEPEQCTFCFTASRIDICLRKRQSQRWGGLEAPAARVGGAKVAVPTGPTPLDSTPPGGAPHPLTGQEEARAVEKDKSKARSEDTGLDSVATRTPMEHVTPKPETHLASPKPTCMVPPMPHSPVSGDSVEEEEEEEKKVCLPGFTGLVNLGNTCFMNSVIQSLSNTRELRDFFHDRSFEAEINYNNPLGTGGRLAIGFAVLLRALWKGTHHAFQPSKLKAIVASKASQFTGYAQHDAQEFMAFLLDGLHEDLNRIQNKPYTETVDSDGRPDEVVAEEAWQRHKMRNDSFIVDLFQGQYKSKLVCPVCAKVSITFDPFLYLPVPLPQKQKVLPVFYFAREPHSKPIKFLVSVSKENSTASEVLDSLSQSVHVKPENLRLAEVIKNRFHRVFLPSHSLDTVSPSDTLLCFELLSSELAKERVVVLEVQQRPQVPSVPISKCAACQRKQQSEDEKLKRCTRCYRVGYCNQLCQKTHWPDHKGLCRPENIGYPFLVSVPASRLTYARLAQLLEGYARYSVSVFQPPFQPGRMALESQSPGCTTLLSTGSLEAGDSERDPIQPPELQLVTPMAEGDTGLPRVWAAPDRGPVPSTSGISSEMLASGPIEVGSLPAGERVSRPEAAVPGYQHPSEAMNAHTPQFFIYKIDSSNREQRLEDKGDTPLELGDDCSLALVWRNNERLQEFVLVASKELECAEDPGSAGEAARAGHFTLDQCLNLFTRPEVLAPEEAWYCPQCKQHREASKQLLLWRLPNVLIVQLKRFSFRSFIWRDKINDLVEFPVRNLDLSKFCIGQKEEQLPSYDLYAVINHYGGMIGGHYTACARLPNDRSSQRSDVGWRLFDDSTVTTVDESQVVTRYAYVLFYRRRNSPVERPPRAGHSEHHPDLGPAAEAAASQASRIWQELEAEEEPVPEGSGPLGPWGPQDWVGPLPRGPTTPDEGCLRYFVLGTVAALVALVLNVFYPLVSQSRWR
Method in brief: as §1

USP24 = USP24 (UniProt Q9UPU5)
Method in brief: as §1

USP25 = target: T2, USP25 (UniProt Q9UHP3)
T2 sequence (whole entry): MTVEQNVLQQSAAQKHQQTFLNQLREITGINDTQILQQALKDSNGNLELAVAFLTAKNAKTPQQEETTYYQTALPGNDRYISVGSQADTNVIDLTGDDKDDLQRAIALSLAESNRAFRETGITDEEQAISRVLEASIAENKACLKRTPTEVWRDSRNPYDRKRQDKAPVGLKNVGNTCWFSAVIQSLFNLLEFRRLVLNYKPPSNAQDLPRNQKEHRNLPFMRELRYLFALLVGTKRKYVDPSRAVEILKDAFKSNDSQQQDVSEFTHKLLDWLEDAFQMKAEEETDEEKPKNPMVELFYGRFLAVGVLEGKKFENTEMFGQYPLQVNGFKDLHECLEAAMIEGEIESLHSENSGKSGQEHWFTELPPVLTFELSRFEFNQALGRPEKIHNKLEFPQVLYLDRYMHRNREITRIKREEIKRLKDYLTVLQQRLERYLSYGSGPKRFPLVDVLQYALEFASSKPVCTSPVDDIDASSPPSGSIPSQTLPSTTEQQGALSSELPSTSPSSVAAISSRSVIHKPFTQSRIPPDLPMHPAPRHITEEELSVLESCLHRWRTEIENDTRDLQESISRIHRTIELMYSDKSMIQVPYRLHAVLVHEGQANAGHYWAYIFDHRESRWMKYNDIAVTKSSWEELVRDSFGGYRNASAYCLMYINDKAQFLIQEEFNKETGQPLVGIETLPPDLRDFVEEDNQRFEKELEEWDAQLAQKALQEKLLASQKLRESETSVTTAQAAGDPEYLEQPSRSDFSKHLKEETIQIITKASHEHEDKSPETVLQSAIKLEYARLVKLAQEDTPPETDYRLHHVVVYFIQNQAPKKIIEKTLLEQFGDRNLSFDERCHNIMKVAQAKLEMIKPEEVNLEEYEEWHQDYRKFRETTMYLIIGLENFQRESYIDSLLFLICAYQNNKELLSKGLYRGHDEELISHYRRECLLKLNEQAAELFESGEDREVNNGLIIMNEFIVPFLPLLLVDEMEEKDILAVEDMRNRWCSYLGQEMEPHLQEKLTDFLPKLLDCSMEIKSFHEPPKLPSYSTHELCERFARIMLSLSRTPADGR
Method in brief: as §1

USP28 = target: T3, USP28 (UniProt Q96RU2)
T3 sequence (whole entry): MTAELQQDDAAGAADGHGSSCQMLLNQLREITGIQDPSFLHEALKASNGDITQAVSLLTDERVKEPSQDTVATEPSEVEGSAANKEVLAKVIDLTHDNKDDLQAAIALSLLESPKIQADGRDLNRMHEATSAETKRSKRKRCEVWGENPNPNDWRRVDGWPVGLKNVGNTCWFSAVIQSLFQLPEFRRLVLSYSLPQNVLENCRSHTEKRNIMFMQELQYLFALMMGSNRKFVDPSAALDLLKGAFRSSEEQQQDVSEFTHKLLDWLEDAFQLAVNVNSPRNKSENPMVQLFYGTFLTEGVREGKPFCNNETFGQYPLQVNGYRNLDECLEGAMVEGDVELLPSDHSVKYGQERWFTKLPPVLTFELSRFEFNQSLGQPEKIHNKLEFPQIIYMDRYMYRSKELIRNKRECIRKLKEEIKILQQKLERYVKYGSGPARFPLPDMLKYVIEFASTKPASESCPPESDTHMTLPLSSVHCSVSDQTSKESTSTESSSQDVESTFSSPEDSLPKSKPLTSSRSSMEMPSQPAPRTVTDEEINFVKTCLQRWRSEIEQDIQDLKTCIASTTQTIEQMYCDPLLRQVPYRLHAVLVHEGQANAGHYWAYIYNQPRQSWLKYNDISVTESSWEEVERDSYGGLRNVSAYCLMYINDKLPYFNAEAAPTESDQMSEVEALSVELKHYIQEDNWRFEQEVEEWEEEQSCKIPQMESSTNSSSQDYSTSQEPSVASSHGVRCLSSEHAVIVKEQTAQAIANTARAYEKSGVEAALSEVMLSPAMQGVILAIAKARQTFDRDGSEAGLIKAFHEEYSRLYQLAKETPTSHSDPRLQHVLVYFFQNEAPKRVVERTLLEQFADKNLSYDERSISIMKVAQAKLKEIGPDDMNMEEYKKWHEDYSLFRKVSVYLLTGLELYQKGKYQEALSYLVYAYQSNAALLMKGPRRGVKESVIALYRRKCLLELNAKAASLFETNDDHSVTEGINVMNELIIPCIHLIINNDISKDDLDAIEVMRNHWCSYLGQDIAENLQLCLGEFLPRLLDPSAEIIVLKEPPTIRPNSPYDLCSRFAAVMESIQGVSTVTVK
Method in brief: as §1

Measured: log2 ratio of Biotin-Ahx-Ub-VS probe labelling

Sequence of USP16 (Q9Y5T5 whole entry, looked up, the tested form may be a part): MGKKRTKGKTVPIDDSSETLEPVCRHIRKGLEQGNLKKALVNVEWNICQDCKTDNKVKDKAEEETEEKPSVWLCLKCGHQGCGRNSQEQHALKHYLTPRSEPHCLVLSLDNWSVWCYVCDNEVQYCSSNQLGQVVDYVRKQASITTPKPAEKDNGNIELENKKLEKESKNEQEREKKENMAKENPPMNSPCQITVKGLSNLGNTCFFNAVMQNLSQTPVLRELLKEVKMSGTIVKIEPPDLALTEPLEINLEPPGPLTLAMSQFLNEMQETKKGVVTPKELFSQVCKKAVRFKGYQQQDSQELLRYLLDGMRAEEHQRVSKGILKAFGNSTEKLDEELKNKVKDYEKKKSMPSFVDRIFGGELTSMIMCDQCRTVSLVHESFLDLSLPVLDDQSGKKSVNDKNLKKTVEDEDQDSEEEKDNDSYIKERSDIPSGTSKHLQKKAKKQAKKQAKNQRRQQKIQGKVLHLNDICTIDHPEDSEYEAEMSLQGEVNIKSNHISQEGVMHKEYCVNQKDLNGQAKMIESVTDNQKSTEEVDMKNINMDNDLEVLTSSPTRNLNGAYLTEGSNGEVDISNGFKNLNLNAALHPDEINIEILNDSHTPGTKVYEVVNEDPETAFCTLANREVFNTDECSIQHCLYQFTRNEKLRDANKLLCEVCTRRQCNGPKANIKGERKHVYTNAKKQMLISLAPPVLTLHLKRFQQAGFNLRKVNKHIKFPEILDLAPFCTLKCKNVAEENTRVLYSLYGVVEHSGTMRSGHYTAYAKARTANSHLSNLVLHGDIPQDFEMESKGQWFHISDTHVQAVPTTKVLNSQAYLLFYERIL
Sequence of USP24 (Q9UPU5 whole entry): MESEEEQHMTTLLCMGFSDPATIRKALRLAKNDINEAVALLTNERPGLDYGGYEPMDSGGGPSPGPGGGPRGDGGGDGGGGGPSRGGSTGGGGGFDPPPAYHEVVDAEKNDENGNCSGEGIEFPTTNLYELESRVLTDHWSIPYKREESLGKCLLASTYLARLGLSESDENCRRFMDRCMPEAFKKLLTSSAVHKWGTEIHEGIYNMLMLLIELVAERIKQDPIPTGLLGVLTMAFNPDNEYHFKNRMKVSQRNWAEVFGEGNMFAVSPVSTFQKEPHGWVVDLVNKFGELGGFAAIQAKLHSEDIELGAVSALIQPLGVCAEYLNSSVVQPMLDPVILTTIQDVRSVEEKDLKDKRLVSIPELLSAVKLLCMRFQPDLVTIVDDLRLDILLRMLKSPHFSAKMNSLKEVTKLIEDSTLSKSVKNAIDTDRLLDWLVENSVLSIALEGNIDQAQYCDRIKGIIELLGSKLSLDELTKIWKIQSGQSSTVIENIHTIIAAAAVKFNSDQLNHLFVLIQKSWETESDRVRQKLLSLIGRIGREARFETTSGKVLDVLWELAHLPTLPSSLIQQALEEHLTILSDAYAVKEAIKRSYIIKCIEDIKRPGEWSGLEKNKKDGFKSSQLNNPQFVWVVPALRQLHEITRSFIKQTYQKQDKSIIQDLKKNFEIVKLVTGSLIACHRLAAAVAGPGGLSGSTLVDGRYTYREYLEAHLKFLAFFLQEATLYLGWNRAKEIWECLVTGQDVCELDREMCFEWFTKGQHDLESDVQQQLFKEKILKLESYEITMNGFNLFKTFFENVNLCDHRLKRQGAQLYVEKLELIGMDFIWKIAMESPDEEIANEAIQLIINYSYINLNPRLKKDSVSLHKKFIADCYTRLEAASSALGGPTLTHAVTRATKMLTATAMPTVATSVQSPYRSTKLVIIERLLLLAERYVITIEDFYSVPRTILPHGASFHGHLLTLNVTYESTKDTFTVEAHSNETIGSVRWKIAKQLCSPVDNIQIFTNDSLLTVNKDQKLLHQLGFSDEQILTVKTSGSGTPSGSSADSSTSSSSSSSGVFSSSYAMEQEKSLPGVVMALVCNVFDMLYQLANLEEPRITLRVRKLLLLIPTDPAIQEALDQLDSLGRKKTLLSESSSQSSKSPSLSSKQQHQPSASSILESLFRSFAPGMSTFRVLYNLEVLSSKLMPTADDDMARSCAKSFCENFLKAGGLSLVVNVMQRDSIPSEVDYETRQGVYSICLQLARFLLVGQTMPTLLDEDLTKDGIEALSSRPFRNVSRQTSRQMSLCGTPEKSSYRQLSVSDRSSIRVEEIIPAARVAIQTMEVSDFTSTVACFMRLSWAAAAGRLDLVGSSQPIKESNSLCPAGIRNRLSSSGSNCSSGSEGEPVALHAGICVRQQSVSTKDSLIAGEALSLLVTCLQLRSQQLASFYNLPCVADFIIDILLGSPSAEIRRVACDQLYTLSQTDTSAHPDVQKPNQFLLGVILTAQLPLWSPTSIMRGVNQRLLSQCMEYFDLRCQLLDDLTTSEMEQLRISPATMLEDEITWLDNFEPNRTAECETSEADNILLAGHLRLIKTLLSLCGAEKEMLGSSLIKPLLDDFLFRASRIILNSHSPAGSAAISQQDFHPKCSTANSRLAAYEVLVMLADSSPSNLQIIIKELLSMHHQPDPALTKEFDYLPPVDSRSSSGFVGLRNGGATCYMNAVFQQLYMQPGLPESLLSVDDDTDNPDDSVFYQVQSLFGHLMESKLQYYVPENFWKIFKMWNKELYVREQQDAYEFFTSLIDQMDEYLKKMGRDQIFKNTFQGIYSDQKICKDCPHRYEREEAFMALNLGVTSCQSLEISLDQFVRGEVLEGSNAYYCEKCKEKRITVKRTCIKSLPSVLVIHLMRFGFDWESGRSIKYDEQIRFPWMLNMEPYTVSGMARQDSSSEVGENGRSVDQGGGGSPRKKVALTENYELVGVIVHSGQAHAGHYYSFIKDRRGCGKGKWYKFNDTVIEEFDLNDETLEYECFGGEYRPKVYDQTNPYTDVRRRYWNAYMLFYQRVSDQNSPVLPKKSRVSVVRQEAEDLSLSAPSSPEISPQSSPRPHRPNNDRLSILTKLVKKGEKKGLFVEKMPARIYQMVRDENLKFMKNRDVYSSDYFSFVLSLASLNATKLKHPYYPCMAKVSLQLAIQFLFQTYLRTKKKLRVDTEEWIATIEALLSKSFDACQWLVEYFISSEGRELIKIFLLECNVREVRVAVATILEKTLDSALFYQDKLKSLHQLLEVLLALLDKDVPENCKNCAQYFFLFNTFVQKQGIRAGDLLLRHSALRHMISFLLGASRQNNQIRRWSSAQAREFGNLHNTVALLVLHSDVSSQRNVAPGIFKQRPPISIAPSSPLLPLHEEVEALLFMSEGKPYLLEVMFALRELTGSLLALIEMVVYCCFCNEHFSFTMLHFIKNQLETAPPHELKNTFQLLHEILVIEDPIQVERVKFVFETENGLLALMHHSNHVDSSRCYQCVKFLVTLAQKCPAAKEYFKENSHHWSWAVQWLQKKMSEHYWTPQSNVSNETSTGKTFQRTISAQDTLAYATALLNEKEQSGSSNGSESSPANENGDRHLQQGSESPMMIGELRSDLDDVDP

Cl.O=C(CCl)N1CCC(Cc2nccs2)C1 (stereo not given)
inactive: USP16 0.355 | USP19 -0.32 | USP24 -0.414 | USP25 -0.365 | USP28 -0.389
